{
  "source": "the supplement of paper PMC11417369",
  "note": "Whole data set: some 25,000 sequences, median “ln(normalized median fluorescence intensity)” near 9.3, cut for the highest 2% near 10. The sample as a whole holds a higher share of the highest values than the screen did.",
  "data": [
    {"tested_on": "PF3D7_0420300 AP2 domain 1 (GST-tagged)", "test": "gcPBM binding intensity (ln(normalized median fluorescence intensity)); higher = stronger DNA binding", "procedure,_shortened": "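Probes on an Agilent 4 × 180k array were primer-extended, double-stranded and 36 bp long, taken from intergenic genomic regions, with negative controls added. GST-tagged P. falciparum DNA-binding domains from E. coli, about 25 μg on average, were applied to the array for 1 h in 1× PBS containing 1% milk, 0.2 mg/ml BSA, 0.5% salmon testes DNA and 0.03% Triton X-100. Binding intensity, obtained after Alexa488 anti-GST antibody detection and a 488 nm scan, is the highest Masliner-normalised natural-log median intensity across replicate spots of either probe orientation.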", "values": [
      {"sequence": "ACAAAAAAAAACGTGGTGCATTAATAATATTGTATA [GTGCAC_site9469]", "gcPBM binding intensity (ln)": 9.43},
      {"sequence": "AAAACACTTATGGATTGTACAATAAAAATTATATTA [XGTACX_site7042]", "gcPBM binding intensity (ln)": 9.26},
      {"sequence": "AATATATAAACATATACACACAAAAACATATATATA [CACACA_site4855]", "gcPBM binding intensity (ln)": 10},
      {"sequence": "TAGTTATCACATTGCACACACATTTCCTTTTACATT [CACACA_site7589]", "gcPBM binding intensity (ln)": 10},
      {"sequence": "CATGCAATATTAAACACACACTCATATAGCACAATA [CACACA_site6182]", "gcPBM binding intensity (ln)": 9.73},
      {"sequence": "AGCAAATACAAACACACACACACATATACATATATA [CACACA_site3497]", "gcPBM binding intensity (ln)": 10.2},
      {"sequence": "TACATATTTATATACACACACACACGGATATTTATA [CACACA_site7239]", "gcPBM binding intensity (ln)": 10.3},
      {"sequence": "CATATAAATAAATACACACACACACGCCTTATAATT [CACACA_site7830]", "gcPBM binding intensity (ln)": 10.2},
      {"sequence": "TTTATTAATAAACACACACACACACCCAAAATAAAA [CACACA_site7966]", "gcPBM binding intensity (ln)": 10.2},
      {"sequence": "TACATACACAAATACACACACAAATACATACACAAA [CACACA_site704]", "gcPBM binding intensity (ln)": 10.1},
      {"sequence": "ATCTTATATTATCACACACACACGCACAAAACAGAA [CACACA_site1463]", "gcPBM binding intensity (ln)": 10.1},
      {"sequence": "AGAAAGAAAGAATACACACACACATATATAAATATC [CACACA_site7716]", "gcPBM binding intensity (ln)": 10.2},
      {"sequence": "TAATAATAGTAAATATGTACATATATATATATATAG [XGTACX_site4602]", "gcPBM binding intensity (ln)": 9.26},
      {"sequence": "CATTCAAACAAAAAAAGTACTCATCACATAATATAT [XGTACX_site1251]", "gcPBM binding intensity (ln)": 9.44},
      {"sequence": "AAAAAAAAAAAAAAAACACACATTTAGCAATCTACA [CACACA_site3706]", "gcPBM binding intensity (ln)": 9.32},
      {"sequence": "CTAAAATACAGACACACACACACATATATATATATA [CACACA_site4150]", "gcPBM binding intensity (ln)": 9.93},
      {"sequence": "AAGAATCATATTTAAACACACATACAGATATATATA [CACACA_site5787]", "gcPBM binding intensity (ln)": 9.51},
      {"sequence": "AATACATACAGACACACACACACATATATATATATA [CACACA_site3558]", "gcPBM binding intensity (ln)": 10.1},
      {"sequence": "AATTAATAACAAAATAAACACACATATATAAATACA [CACACA_site8456]", "gcPBM binding intensity (ln)": 9.84},
      {"sequence": "AAAAAAAAAAAAAACACACACACACCCATACAAAAT [CACACA_site1446]", "gcPBM binding intensity (ln)": 10.1},
      {"sequence": "CACCCACACCAACACACACACATATATAATATATAT [CACACA_site595]", "gcPBM binding intensity (ln)": 10.1},
      {"sequence": "ATTTATTCATTTGGGTGTACTATTTAAAAAAAACAA [XGTACX_site498]", "gcPBM binding intensity (ln)": 9.18},
      {"sequence": "ATAATACACAAGCACACACACACACGGATATTTATA [CACACA_site6714]", "gcPBM binding intensity (ln)": 10.3},
      {"sequence": "ACATATAAAATGTATACACACAAATATTACAGAGAT [CACACA_site4920]", "gcPBM binding intensity (ln)": 9.8},
      {"sequence": "TATATATATATAGGTTGTACATTTTGATGTTTACGT [XGTACX_site5503]", "gcPBM binding intensity (ln)": 9.42},
      {"sequence": "TTTTATGTAATTATTTGTACATATGCCTCTTAAACT [XGTACX_site748]", "gcPBM binding intensity (ln)": 9.19},
      {"sequence": "AATTAACAAAGACACACACACACACGCACAAAAAAA [CACACA_site6388]", "gcPBM binding intensity (ln)": 10.2},
      {"sequence": "AAGAAAATTGTCTGAAGTACAAAACATTAATAATAT [XGTACX_site4864]", "gcPBM binding intensity (ln)": 9.27},
      {"sequence": "TAAATACAAAAATGCACACGAAAAGTAATATATATA [CACACA_site6151]", "gcPBM binding intensity (ln)": 9.64},
      {"sequence": "AAAAATATAATATAATGTACACATAAACAAAAAAAA [XGTACX_site3658]", "gcPBM binding intensity (ln)": 9.58},
      {"sequence": "GTAAAATTTACATAGAGTACTTATATTTTTTTCTGC [XGTACX_site3414]", "gcPBM binding intensity (ln)": 8.96},
      {"sequence": "GACAATTATATGTAGGTGCATATACAAATTTTTTAA", "gcPBM binding intensity (ln)": 9.11},
      {"sequence": "TATATTTTATATATGGTGCAACTTTTATTTAAATAA", "gcPBM binding intensity (ln)": 8.77},
      {"sequence": "CATATATACTCATACACACACACACCGACACAGACA [CACACA_site5026]", "gcPBM binding intensity (ln)": 10.1},
      {"sequence": "CAAATACACGGACACACACACACAAAAAAAAAAAAA [CACACA_site6385]", "gcPBM binding intensity (ln)": 10.1},
      {"sequence": "TATGTATAATTATTTTGTACTTATTAAATTTTTTTT [XGTACX_site5413]", "gcPBM binding intensity (ln)": 9.18},
      {"sequence": "ATTATCTATCGTTTTTGTACTTACACCTTAATACAA [XGTACX_site7337]", "gcPBM binding intensity (ln)": 9.58},
      {"sequence": "GTTAATATTTTTGGGGGTACTTAAAAAAAAAAAAAA [XGTACX_site1477]", "gcPBM binding intensity (ln)": 9.22},
      {"sequence": "ATATCATTTTCCTGCACACATAAATTTATATAATAT [CACACA_site1048]", "gcPBM binding intensity (ln)": 9.76},
      {"sequence": "AAACATAAGAGACACACACACATATATAAATAAATA [CACACA_site7674]", "gcPBM binding intensity (ln)": 10.2},
      {"sequence": "ATAATATAAATATACACACACACATATATATATATA [CACACA_site2905]", "gcPBM binding intensity (ln)": 9.91},
      {"sequence": "TATATTTATTATAACACACACATATAAATATTATAG [CACACA_site6726]", "gcPBM binding intensity (ln)": 9.67},
      {"sequence": "TAAAGGCAAACAAACACACACACATATATACCTATA [CACACA_site7078]", "gcPBM binding intensity (ln)": 9.91},
      {"sequence": "AAAAGGAACAGACACACACACATATATAAATATGTA [CACACA_site7656]", "gcPBM binding intensity (ln)": 9.97},
      {"sequence": "ATTATGCACCAACACACACACACACCCCTAAAAAAT [CACACA_site2568]", "gcPBM binding intensity (ln)": 10.3},
      {"sequence": "AAAAATCATTTAAGAACACACAAATATTTCCATTAA [CACACA_site1488]", "gcPBM binding intensity (ln)": 9.35},
      {"sequence": "TGGAGGTCAGTTCACAGTACCCAGAAACTCTACGAG [XGTACX_site2007]", "gcPBM binding intensity (ln)": 8.76},
      {"sequence": "AATAATAGAAGCACCCACCCACCACCACCCACACAT [CACACA_negctrl_site1033]", "gcPBM binding intensity (ln)": 11.1},
      {"sequence": "TATATACCTATATACACACACATATATTATAGATAT [CACACA_site6266]", "gcPBM binding intensity (ln)": 9.82},
      {"sequence": "TAAAAAGGAAGACACACACACACATATATAAATATA [CACACA_site7657]", "gcPBM binding intensity (ln)": 10.2},
      {"sequence": "CCACAGGATTGGTTCAAACACACATATTATATGACT [CACACA_site661]", "gcPBM binding intensity (ln)": 9.39},
      {"sequence": "GTTAATATACATAAACGTACAGAATTATTATGAGTT [XGTACX_site5185]", "gcPBM binding intensity (ln)": 9.13},
      {"sequence": "AATAAAAAAAAAAAAAAAAAAAAAAAGACACTAAAA [CACACA_negctrl_site1075]", "gcPBM binding intensity (ln)": 9.33},
      {"sequence": "TATACACATATATAAACACACAAAAAAAAAAAAAAA [CACACA_site7041]", "gcPBM binding intensity (ln)": 9.38},
      {"sequence": "TTGTTATAGAAGCATTCACACACACCCATACATACA [CACACA_site8414]", "gcPBM binding intensity (ln)": 9.87},
      {"sequence": "ACATCGATTTATATTCTGCACTGAAGAAACTACAAC [GTGCAC_site9967]", "gcPBM binding intensity (ln)": 9.32},
      {"sequence": "AAAATATATACACAAACATGCATATAATAAATAAAT [TGCATGCA_site711]", "gcPBM binding intensity (ln)": 9.48}
    ]}
  ]
}
